Tests used:
Assay type in all cases: functional
[1] = tested on: Plasmodium falciparum; experiment: GSK_TCMDC: Inhibition of Plasmodium falciparum 3D7 in whole red blood cells, using parasite LDH activity as an index of growth. Test compounds present at 2uM
[2] = tested on: Plasmodium falciparum; experiment: GSK_TCMDC: Inhibition of Plasmodium falciparum Dd2 in whole red blood cells, using parasite LDH activity as an index of growth. Test compounds present at 2uM
[3] = tested on: HepG2; experiment: GSK_TCMDC: Percent inhibition of human HepG2 cell line. Test compounds present at 10uM.

`Cc1cc(N[C@@H](Cc2ccccc2)C(=O)NC2CCCC2)nc(NCC2CCCCC2)n1.O=C(O)C(F)(F)F` showed an Inhibition [1] of 100%, an Inhibition [2] of 96% and an Inhibition [3] of 18%.

For `O=C(O)C(F)(F)F.c1ccc(CNCc2cccc(-c3csc(-c4nc5ccccc5[nH]4)c3)c2)cc1`, the Inhibition [1] was 100%, the Inhibition [2] was 54% and the Inhibition [3] was 24%.

For `Cl.O=C(Oc1ccc(C2CNCCc3c2cc(OC(=O)c2ccc(O)cc2)c(OC(=O)c2ccc(O)cc2)c3Cl)cc1)c1ccc(O)cc1` (stereo unspecified), the Inhibition [1] was 90%, the Inhibition [2] was 60% and the Inhibition [3] was 0%.

`CC1CCc2c(C(=O)N3CCc4ccccc4C3)csc2C1` (stereo unspecified) was tested, and the Inhibition [1] was 99%, the Inhibition [2] was 75% and the Inhibition [3] was 9%.

`CCN(CC)CCN(Cc1ccc(-c2ccc(C(F)(F)F)cc2)cc1)C(=O)Cn1c(CCc2c(F)cccc2F)nc(=O)c2ccccc21.O=C(O)C(O)C(O)C(=O)O` gave an Inhibition [1] of 100%, an Inhibition [2] of 61% and an Inhibition [3] of 36%.

`O=C(Nc1ccc(-c2cccc(-c3nc4cc(F)ccc4[nH]3)c2)cc1)c1ccncc1` was tested, and the Inhibition [1] was 96%, the Inhibition [2] was 18% and the Inhibition [3] was 58%.

Compound `O=C(Nc1ccc(-c2nc3ccccc3[nH]2)cc1)c1ccc(S(=O)(=O)N2CCc3ccccc32)cc1` has an Inhibition [1] of 100%, an Inhibition [2] of 34% and an Inhibition [3] of 32%.

For `COc1ccc(CNC(=O)NC2CCN(c3ccnc(Nc4ccc(F)cc4)n3)CC2)cc1`, the Inhibition [1] was 87%, the Inhibition [2] was 4% and the Inhibition [3] was 16%.

`Cl.O=c1cc(NCCCNCc2ccc(Cl)c(Cl)c2)[nH]c2cc(F)cc(F)c12` was tested, and the Inhibition [1] was 100%, the Inhibition [2] was 94% and the Inhibition [3] was 11%.

`Cc1cccc(-n2nc(C)c3c2NC(=O)CC3C(=O)c2ccc(Cl)s2)c1` (stereo unspecified) was tested, and the Inhibition [1] was 92%, the Inhibition [2] was 85% and the Inhibition [3] was 13%.

`CCOc1cc(C(=O)NCCc2ccc(Cl)c(Cl)c2)ccc1-c1nc2cc(Cl)ccc2[nH]1` gave an Inhibition [1] of 100%, an Inhibition [2] of 47% and an Inhibition [3] of 9%.

In the case of `COc1c(C2CCN(CCCCNC(=O)c3cc(-c4ccc(Cl)cc4)[nH]c3C)CC2)ccc2c1CCCC2`, the Inhibition [1] is reported as 100%, the Inhibition [2] is reported as 91% and the Inhibition [3] is reported as 53%.

`CCNC(=O)c1ccc(-n2nc(C)cc2-c2ccccc2)cc1` was tested, and the Inhibition [1] was 89%, the Inhibition [2] was 54% and the Inhibition [3] was 11%.

`O=C(Nc1cccc(C(F)(F)F)c1)c1ccc(S(=O)(=O)NC2CCN(CC3CCCCC3)CC2)cc1.O=C(O)C(F)(F)F` gave an Inhibition [1] of 83%, an Inhibition [2] of 0% and an Inhibition [3] of 25%.

`Cc1ccc(NC(=O)c2ccc3nccnc3c2)cc1OC1CCN(Cc2ccc(F)cc2)CC1.O=C(O)C(F)(F)F` gave an Inhibition [1] of 87%, an Inhibition [2] of 24% and an Inhibition [3] of 16%.

In the case of `Br.CC(C)c1ccc(OCCCON2C(=N)N=C(N)NC2(C)C)cc1`, the Inhibition [1] is reported as 93%, the Inhibition [2] is reported as 97% and the Inhibition [3] is reported as 69%.

In the case of `CN(C)CCOc1cc(NC(=O)Nc2ccc(-c3ccccc3)cc2Cl)ccc1I`, the Inhibition [1] is reported as 100%, the Inhibition [2] is reported as 93% and the Inhibition [3] is reported as 25%.

Compound `Cc1c[nH]c(-c2cccc(C(=O)NC3CCC(CCN4CCc5ccc(C#N)cc5CC4)CC3)c2)n1.Cl` (stereo unspecified) has an Inhibition [1] of 100%, an Inhibition [2] of 69% and an Inhibition [3] of 23%.

For `Oc1ccc(Cl)cc1CN1CCC2(CCCN(CC3CCC3)C2)C1` (stereo unspecified), the Inhibition [1] was 100%, the Inhibition [2] was 94% and the Inhibition [3] was 5%.

For `COc1ccc2c(=NN=Cc3cccnc3)cc(C)[nH]c2c1`, the Inhibition [1] was 85%, the Inhibition [2] was 12% and the Inhibition [3] was 0%.

With `CCOc1ccc(C(=O)Nc2cc(Br)c3c(c2)CNCC3)cc1C#N.Cl` the Inhibition [1] was 97%, the Inhibition [2] was 32% and the Inhibition [3] was 17%.

`O=C(Nc1ccc(OC2CCN(Cc3ccc(F)cc3)C2)c(Cl)c1)c1ccco1.O=C(O)C(F)(F)F` (stereo unspecified) showed an Inhibition [1] of 96%, an Inhibition [2] of 97% and an Inhibition [3] of 9%.

Work on `CCN(CC)CCCC(C)Nc1ccnc2ccc(-c3ccccc3)cc12` (stereo unspecified) yielded an Inhibition [1] of 98%, an Inhibition [2] of 21% and an Inhibition [3] of 0%.

For `O=C(/C=C/c1ccc(Cl)c(Cl)c1)NCCCCN1CCCN(C(=O)Nc2ccc(C(F)(F)F)cc2)CC1`, the Inhibition [1] was 94%, the Inhibition [2] was 0% and the Inhibition [3] was 35%.

`Nc1ncnc2cc(-c3cccc(S(N)(=O)=O)c3)sc12` gave an Inhibition [1] of 98%, an Inhibition [2] of 99% and an Inhibition [3] of 13%.

Work on `CN(C)CCNC(=O)[C@H](Cc1ccccc1)NC(=O)c1ccc(O)c(-c2ccc(Cl)c(Cl)c2)c1` yielded an Inhibition [1] of 98%, an Inhibition [2] of 0% and an Inhibition [3] of 0%.

For `Nc1nc(N)c2c(ccc3c2ccn3Cc2ccccc2)n1`, the Inhibition [1] was 96%, the Inhibition [2] was 94% and the Inhibition [3] was 64%.

Work on `O=C(c1cc(-c2cccs2)n[nH]1)N1CCN(S(=O)(=O)c2ccc(Br)cc2)CC1` yielded an Inhibition [1] of 93%, an Inhibition [2] of 95% and an Inhibition [3] of 0%.

`COc1cc(NC(=O)N2CCOC(CCN3CCC(c4ccccc4)CC3)(c3ccc(Cl)c(Cl)c3)C2)cc(OC)c1` (stereo unspecified) gave an Inhibition [1] of 93%, an Inhibition [2] of 73% and an Inhibition [3] of 12%.

With `Cn1cc(-c2ccccc2C(=O)O)c(=O)c2cc(Cl)ccc21` the Inhibition [1] was 89%, the Inhibition [2] was 0% and the Inhibition [3] was 16%.

For `Cc1ccc(Nc2nc(C)cc(NC3CC3)n2)cc1`, the Inhibition [1] was 97%, the Inhibition [2] was 15% and the Inhibition [3] was 0%.

For `CCCCNC(=O)c1cc(CNC2CCCCC2)ccc1-c1cccc(CNCc2ccc(-c3ccccc3)cc2)c1.O=C(O)C(F)(F)F`, the Inhibition [1] was 100%, the Inhibition [2] was 85% and the Inhibition [3] was 100%.

`O=C(NCCCCCN1CCC(c2c[nH]c3ccccc23)CC1)Nc1cccc(Br)c1` was tested, and the Inhibition [1] was 84%, the Inhibition [2] was 0% and the Inhibition [3] was 39%.

`O=C(COc1ccccc1)NC1CCN(c2ccnc3cc(Cl)ccc23)C1.O=C(O)C(F)(F)F` (stereo unspecified) showed an Inhibition [1] of 100%, an Inhibition [2] of 35% and an Inhibition [3] of 22%.

In the case of `NCc1cccc(-c2cccc(CNC3CCN(Cc4ccccc4)CC3)c2)c1.O=C(O)C(F)(F)F`, the Inhibition [1] is reported as 100%, the Inhibition [2] is reported as 45% and the Inhibition [3] is reported as 9%.

Work on `CC1(C)N=C(N)N=C(N)N1OCc1cc(Cl)c(CON2C(N)=NC(N)=NC2(C)C)cc1Cl` yielded an Inhibition [1] of 94%, an Inhibition [2] of 77% and an Inhibition [3] of 21%.

Compound `CCc1cc(Br)c(CNCCCNc2cc(=O)c3ccccc3[nH]2)s1.Cl` has an Inhibition [1] of 90%, an Inhibition [2] of 45% and an Inhibition [3] of 6%.

For `CC(C)c1ccc(NC(=O)c2ccc(CN3CCCN(CC4CCCCC4)CC3)cc2)cc1.O=C(O)C(F)(F)F`, the Inhibition [1] was 90%, the Inhibition [2] was 34% and the Inhibition [3] was 50%.

Work on `CCCCCCOc1ccc(C(=O)N(Cc2ccccc2)c2c(-c3ccccc3)nc3cc(C)ccn23)cc1` yielded an Inhibition [1] of 95%, an Inhibition [2] of 96% and an Inhibition [3] of 0%.

In the case of `COc1ccccc1CNC(=O)c1nn(-c2ccc(Cl)cc2)c(=O)c2ccccc12`, the Inhibition [1] is reported as 100%, the Inhibition [2] is reported as 80% and the Inhibition [3] is reported as 0%.

Work on `CCOc1cc(C(=O)Nc2ccc3nc(N4CCCCC4)cc(C)c3c2)cc(OCC)c1OCC` yielded an Inhibition [1] of 100%, an Inhibition [2] of 2% and an Inhibition [3] of 26%.

For `Cc1cc(N2CCN(CC3CCCCC3)CC2)nc(Nc2ccc(Br)cc2)n1`, the Inhibition [1] was 91%, the Inhibition [2] was 16% and the Inhibition [3] was 0%.

`CCN(CC)CCOc1ccc(Nc2ncc3cc(-c4c(Cl)cccc4Cl)c(=O)n(C)c3n2)cc1` [PD-0166285] gave an Inhibition [1] of 90%, an Inhibition [2] of 91% and an Inhibition [3] of 72%.

`CCCNCc1ccc(-c2ccc(CNC3Cc4ccccc4C3)cc2)nc1.O=C(O)C(F)(F)F` was tested, and the Inhibition [1] was 97%, the Inhibition [2] was 32% and the Inhibition [3] was 23%.

With `O=C(Nc1ccc2c(c1)CCC2)c1cccc(N2CCN(c3ccncc3)CC2)c1.O=C(O)C(F)(F)F` the Inhibition [1] was 92%, the Inhibition [2] was 22% and the Inhibition [3] was 35%.

Compound `CCc1ccc(NC(=O)c2ccc(CN3CCCN(Cc4cccc(O)c4)CC3)cc2)cc1.O=C(O)C(F)(F)F` has an Inhibition [1] of 100%, an Inhibition [2] of 55% and an Inhibition [3] of 51%.

For `O=S(=O)(c1ccc2cc[nH]c2c1)N1CCC[C@@H]1CCN1CCC(c2c[nH]c3cnccc23)CC1`, the Inhibition [1] was 95%, the Inhibition [2] was 0% and the Inhibition [3] was 13%.

Compound `CC(C)NCc1ccc(-c2ccc(-c3nc4cc(C(F)(F)F)ccc4[nH]3)s2)cc1.O=C(O)C(F)(F)F` has an Inhibition [1] of 100%, an Inhibition [2] of 94% and an Inhibition [3] of 30%.

`Cc1c(Cl)ccc2c(C(=O)Nc3ccncc3)cc(-c3cccnc3)nc12` gave an Inhibition [1] of 99%, an Inhibition [2] of 83% and an Inhibition [3] of 16%.

With `Cc1cc(NC(=O)NCCN2CCC(NS(=O)(=O)c3cccc(Br)c3)C2)c2ccccc2n1.O=C(O)C(F)(F)F` (stereo unspecified) the Inhibition [1] was 99%, the Inhibition [2] was 58% and the Inhibition [3] was 0%.

With `O=C(c1ccc(Br)o1)N1N=C(c2cccs2)CC1c1ccc(Br)cc1` (stereo unspecified) the Inhibition [1] was 96%, the Inhibition [2] was 45% and the Inhibition [3] was 5%.

`CN(C)CCCNCc1cn(S(=O)(=O)c2ccccc2Cl)c2ccccc12.Cl` gave an Inhibition [1] of 92%, an Inhibition [2] of 71% and an Inhibition [3] of 20%.

In the case of `Cc1noc(C)c1-c1cccc(CNCc2ccc(-c3ccc(-c4nc5cccc(C)c5[nH]4)cc3)cc2)c1.O=C(O)C(F)(F)F`, the Inhibition [1] is reported as 100%, the Inhibition [2] is reported as 95% and the Inhibition [3] is reported as 28%.

In the case of `CCCNCc1ccc(-c2ccc(CN(CCOC)C(=O)c3ccco3)cc2)nc1.O=C(O)C(F)(F)F`, the Inhibition [1] is reported as 91%, the Inhibition [2] is reported as 21% and the Inhibition [3] is reported as 1%.

`O=C(Nc1cccc(-c2nc3ccccc3[nH]2)c1)c1ccc(-c2cccc([N+](=O)[O-])c2)o1` showed an Inhibition [1] of 93%, an Inhibition [2] of 28% and an Inhibition [3] of 22%.

Compound `Cc1nc2c(=O)sc3ccccc3c2n1Cc1ccccc1` has an Inhibition [1] of 95%, an Inhibition [2] of 26% and an Inhibition [3] of 0%.

Work on `CCOC(=O)c1ccc(NC(=O)N[C@H]2CCN(CCCCCNC(=O)/C=C/c3ccc(Cl)c(Cl)c3)C2)cc1` yielded an Inhibition [1] of 98%, an Inhibition [2] of 1% and an Inhibition [3] of 21%.

— ChEMBL document CHEMBL1157539, “Thousands of chemical starting points for antimalarial lead identification” (Nature, 2010)
